# Assay results reported in PubChem BioAssay.
# Activity calls are given as the source filed them.
# Assays:
# [1] = test system: PRMT1 (protein arginine N-methyltransferase 1); assay: small molecules binding arginine methyltransferase PRMT1 – biochemical, small-molecule microarray, 635 nm fluorescence, primary screen (AID 1088); details: higher = more signal;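 further: binding of Prmt1 protein to compounds spotted on small-molecule microarray slides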
# [2] = growth effects on S. cerevisiae YJM789 – YJM789 clinical isolate, OD600, 24 h, basal, primary screen (AID 1089); details: higher = more signal, called active from +8 up or from −8 down;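 further: growth of clinical yeast isolate S. cerevisiae YJM 789 seeded 1000 cells per well; test concentration not given here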
# [3] = S. pombe growth modifiers, basal conditions – strain 972, OD600, 24 h, no modulator, primary screen (AID 1090);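 further: basal condition with compound alone and no growth modifier present; test concentration not given here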; details: S. pombe 972 growth, higher = more signal, called active from +8 up or from −8 down
# [4] = budding yeast growth modifiers under rapamycin – strain BY4716, OD600, 96 h, primary screen (AID 1091); further: test concentration not given here; details: S. cerevisiae BY4716 + rapamycin, higher = more signal, called active from +8 up or from −8 down
# [5] = biological target: Torsin-1A-interacting protein 2 (Homo sapiens) (UniProt Q8NFQ8); assay: small molecules binding lysate-expressed LULL1 – cell lysate, human LULL1 lysate, 635/667 nm fluorescence, primary screen (AID 1092); details: small-molecule microarray, hLULL1 lysate binding, 635 nm fluorescence; higher = more signal;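 further: probe is lysate of COS7 cells overexpressing human LULL1; score merges per-feature 667 nm fluorescence with signal-to-noise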
# [6] = optical density change of DRC41 E. coli – strain DRC41, OD650, 24 h, E. coli filamentation project, primary screen (AID 1093);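 further: MC1000 strain lacking acrAB efflux and sulA so SOS filamentation is blocked; test concentration not given here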; details: E. coli DRC41 growth, higher = more signal, called active from +8 up or from −8 down
# [7] = probe aLefty2 binding to arrayed compounds – biochemical, biotinylated probe, 635/667 nm fluorescence, primary screen (AID 1094); details: small-molecule microarray, higher = more signal;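 further: score merges spot fluorescence near 667 nm with spot signal-to-noise ratio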
# [8] = test system: Noggin (protein binding on small-molecule microarray); assay: small molecules binding Noggin protein – biochemical, 635/667 nm fluorescence, primary screen (AID 1095); details: 635 nm fluorescence, higher = more signal;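 further: score merges 667 nm feature fluorescence with signal to noise over triplicate slides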
# [9] = biological target: Neurogenic locus notch homolog protein 3 (Homo sapiens) (UniProt Q9UM47); assay: small molecules binding NOTCH3 protein – biochemical, 635/667 nm fluorescence, primary screen (AID 1096); details: small-molecule microarray, 635 nm fluorescence, higher = more signal
# [10] = probe aEGFR binding to arrayed compounds – biochemical, biotinylated probe, 635/667 nm fluorescence, primary screen (AID 1097); details: small-molecule microarray, higher = more signal;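 further: probe is a biotinylated anti-EGFR antibody binding compounds printed on slides; score combines fluorescence near 667 nm and signal to noise of each spot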
# [11] = test system: Plasmodium falciparum Sir2 (PF13_0152, Sir2A); assay: Plasmodium falciparum Sir2A binding compounds – biochemical, small-molecule microarray, 635 nm fluorescence, primary screen (AID 1098); details: fluorescence 635 nm, higher = more signal;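 further: score merges spot fluorescence intensity with its signal-to-noise ratio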
# [12] = probe aDKK1 binding to arrayed compounds – biochemical, biotinylated probe, 635/667 nm fluorescence, primary screen (AID 1099); details: small-molecule microarray, higher = more signal;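 further: score merges 667nm spot fluorescence with signal to noise across triplicate slides; reference of the scale not given here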
# [13] = probe aCHRDL2 binding to arrayed compounds – biochemical, biotinylated probe, 635/667 nm fluorescence, primary screen (AID 1100); details: small-molecule microarray, higher = more signal
# [14] = change in splice reporter luminescence, either direction, cell-based, HEK293, spliceosome inhibition project, primary screen (AID 1101); details: HEK293 splicing luciferase reporter, 24 h, higher = more signal, called active from +8 up or from −8 down;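 further: HEK293 cells carrying a splicing-competent luciferase reporter gene; test concentration not given here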
# [15] = biological target: Fibroblast growth factor 10 (Homo sapiens) (UniProt O15520); assay: compounds binding fibroblast growth factor 10 – biochemical, small-molecule microarray, 635 nm fluorescence, primary screen (AID 1102); details: FGF10 binding, fluorescence 635 nm, higher = more signal
# [16] = test system: glycogen synthase kinase-3 (GSK3A per assay name; protocol says GSK3B); assay: compounds binding glycogen synthase kinase-3 – biochemical, small-molecule microarray, 635 nm fluorescence, GSK3A, primary screen (AID 1103); details: fluorescence 635 nm, higher = more signal; further: the record names both GSK3A and GSK3B
# [17] = biological target: Epidermal growth factor receptor (Homo sapiens) (UniProt P00533); assay: compounds binding epidermal growth factor receptor – biochemical, small-molecule microarray, 635 nm fluorescence, primary screen (AID 1104); details: EGFR binding, higher = more signal;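 further: score merges 667 nm emission intensity with spot signal to noise over triplicate slides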
# [18] = biological target: Follistatin-related protein 3 (Homo sapiens) (UniProt O95633); assay: compounds binding follistatin-related protein 3 – biochemical, small-molecule microarray, 635 nm fluorescence, primary screen (AID 1105); details: FSTL3 binding, higher = more signal;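 further: score merges emission near 667 nm and signal to noise per printed spot across three slides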
# [19] = biological target: Dickkopf-related protein 1 (Homo sapiens) (UniProt O94907); assay: small molecules binding DKK1 protein – biochemical, small-molecule microarray, 635 nm fluorescence scan, primary screen (AID 1106); details: higher = more signal;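 further: score merges emission near 667 nm with signal to noise over three replicate slides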
# [20] = test system: Inhibin beta A chain (activin A); assay: small molecules binding activin A – biochemical, small-molecule microarray, 635 nm fluorescence scan, primary screen (AID 1107); details: INHBA, higher = more signal;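 further: mouse activin A protein probed at 4.33 µg/mL on printed slides; score merges bound-protein fluorescence near 667 nm with spot signal-to-noise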
# Sequence of Fibroblast growth factor 10 (Homo sapiens) (O15520 whole entry, looked up): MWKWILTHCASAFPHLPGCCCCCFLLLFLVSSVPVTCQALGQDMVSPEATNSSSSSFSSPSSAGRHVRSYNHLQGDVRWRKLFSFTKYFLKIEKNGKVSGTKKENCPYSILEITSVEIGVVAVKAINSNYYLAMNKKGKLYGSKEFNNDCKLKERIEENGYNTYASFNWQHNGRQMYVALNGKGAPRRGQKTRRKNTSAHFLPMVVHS
# Sequence of Neurogenic locus notch homolog protein 3 (Homo sapiens) (Q9UM47 whole entry, looked up): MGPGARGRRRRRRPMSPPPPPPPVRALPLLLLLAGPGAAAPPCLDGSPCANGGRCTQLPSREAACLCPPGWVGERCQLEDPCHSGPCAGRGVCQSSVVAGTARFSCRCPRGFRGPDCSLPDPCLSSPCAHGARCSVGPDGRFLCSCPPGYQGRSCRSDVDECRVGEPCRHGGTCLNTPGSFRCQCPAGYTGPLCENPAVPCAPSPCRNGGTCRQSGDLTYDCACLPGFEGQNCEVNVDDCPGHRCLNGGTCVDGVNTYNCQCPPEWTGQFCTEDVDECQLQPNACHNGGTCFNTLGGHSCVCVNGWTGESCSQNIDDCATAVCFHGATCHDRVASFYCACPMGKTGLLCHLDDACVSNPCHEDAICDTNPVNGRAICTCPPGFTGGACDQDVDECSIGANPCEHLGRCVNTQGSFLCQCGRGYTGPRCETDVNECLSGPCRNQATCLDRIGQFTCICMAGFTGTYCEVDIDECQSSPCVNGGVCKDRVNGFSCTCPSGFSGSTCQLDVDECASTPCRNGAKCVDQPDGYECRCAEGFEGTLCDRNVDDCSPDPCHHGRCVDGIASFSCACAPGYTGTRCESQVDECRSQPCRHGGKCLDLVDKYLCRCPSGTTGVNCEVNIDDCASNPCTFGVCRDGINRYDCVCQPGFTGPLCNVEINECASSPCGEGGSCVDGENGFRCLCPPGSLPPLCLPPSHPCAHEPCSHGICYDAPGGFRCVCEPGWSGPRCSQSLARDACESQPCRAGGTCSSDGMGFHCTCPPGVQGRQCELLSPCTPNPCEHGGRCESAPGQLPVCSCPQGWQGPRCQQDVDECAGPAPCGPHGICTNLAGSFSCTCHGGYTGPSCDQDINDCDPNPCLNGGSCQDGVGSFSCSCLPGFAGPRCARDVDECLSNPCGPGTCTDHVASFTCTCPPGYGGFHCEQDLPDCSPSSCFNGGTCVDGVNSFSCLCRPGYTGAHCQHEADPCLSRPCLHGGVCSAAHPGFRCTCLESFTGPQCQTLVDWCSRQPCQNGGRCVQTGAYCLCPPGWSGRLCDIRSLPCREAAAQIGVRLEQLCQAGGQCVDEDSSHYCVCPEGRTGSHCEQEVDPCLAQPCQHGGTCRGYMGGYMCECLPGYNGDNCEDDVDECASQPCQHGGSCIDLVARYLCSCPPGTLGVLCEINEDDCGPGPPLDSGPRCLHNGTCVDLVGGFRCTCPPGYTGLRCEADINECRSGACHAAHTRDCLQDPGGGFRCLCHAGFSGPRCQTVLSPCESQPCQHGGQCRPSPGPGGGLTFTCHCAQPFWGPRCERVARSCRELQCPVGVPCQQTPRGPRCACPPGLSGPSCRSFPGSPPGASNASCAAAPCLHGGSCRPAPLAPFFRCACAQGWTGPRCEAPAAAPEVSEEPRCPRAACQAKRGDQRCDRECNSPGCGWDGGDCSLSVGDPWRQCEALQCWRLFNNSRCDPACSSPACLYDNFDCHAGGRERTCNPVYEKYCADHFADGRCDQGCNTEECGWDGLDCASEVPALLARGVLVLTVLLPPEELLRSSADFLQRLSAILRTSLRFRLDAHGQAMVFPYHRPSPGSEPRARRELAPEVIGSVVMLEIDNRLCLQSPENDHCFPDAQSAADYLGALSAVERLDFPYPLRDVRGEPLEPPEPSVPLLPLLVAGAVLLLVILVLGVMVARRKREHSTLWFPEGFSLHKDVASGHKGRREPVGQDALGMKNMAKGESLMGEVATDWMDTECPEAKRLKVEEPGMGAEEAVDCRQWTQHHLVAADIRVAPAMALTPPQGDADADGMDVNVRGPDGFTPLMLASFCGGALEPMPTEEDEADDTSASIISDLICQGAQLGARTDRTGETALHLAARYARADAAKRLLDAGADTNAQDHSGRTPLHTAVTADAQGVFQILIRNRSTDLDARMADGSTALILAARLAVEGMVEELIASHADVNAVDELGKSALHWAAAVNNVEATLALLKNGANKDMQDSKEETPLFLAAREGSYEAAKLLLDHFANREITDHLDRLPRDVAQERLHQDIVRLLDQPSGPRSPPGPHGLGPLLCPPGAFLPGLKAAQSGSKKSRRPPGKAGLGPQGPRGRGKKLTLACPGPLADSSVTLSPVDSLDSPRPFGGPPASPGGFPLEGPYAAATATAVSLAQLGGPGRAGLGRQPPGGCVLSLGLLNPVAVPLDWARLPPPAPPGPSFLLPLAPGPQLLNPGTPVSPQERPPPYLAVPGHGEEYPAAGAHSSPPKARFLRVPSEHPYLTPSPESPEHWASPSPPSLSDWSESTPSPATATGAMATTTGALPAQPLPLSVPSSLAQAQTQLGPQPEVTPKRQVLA
# Sequence of Torsin-1A-interacting protein 2 (Homo sapiens) (Q8NFQ8 whole entry, looked up): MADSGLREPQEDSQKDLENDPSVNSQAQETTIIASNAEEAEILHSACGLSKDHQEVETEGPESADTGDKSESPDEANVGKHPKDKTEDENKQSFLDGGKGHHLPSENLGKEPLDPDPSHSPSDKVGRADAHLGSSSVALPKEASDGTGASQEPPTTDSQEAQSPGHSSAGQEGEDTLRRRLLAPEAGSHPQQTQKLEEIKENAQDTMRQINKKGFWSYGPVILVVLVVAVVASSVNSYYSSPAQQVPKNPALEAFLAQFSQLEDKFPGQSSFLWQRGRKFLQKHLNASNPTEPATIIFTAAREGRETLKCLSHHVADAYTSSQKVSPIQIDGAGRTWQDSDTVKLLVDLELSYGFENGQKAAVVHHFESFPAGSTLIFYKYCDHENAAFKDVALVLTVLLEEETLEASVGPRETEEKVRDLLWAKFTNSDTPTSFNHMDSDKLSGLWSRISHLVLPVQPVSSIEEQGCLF
# Sequence of Follistatin-related protein 3 (Homo sapiens) (O95633 whole entry, looked up): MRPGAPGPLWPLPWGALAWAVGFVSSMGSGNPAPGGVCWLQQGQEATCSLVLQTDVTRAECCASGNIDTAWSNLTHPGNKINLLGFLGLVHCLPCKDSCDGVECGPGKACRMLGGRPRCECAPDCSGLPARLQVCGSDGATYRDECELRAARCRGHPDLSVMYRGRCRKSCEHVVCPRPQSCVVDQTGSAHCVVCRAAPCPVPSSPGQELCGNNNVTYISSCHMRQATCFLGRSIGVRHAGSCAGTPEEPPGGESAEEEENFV
# Sequence of Epidermal growth factor receptor (Homo sapiens) (P00533 whole entry, looked up): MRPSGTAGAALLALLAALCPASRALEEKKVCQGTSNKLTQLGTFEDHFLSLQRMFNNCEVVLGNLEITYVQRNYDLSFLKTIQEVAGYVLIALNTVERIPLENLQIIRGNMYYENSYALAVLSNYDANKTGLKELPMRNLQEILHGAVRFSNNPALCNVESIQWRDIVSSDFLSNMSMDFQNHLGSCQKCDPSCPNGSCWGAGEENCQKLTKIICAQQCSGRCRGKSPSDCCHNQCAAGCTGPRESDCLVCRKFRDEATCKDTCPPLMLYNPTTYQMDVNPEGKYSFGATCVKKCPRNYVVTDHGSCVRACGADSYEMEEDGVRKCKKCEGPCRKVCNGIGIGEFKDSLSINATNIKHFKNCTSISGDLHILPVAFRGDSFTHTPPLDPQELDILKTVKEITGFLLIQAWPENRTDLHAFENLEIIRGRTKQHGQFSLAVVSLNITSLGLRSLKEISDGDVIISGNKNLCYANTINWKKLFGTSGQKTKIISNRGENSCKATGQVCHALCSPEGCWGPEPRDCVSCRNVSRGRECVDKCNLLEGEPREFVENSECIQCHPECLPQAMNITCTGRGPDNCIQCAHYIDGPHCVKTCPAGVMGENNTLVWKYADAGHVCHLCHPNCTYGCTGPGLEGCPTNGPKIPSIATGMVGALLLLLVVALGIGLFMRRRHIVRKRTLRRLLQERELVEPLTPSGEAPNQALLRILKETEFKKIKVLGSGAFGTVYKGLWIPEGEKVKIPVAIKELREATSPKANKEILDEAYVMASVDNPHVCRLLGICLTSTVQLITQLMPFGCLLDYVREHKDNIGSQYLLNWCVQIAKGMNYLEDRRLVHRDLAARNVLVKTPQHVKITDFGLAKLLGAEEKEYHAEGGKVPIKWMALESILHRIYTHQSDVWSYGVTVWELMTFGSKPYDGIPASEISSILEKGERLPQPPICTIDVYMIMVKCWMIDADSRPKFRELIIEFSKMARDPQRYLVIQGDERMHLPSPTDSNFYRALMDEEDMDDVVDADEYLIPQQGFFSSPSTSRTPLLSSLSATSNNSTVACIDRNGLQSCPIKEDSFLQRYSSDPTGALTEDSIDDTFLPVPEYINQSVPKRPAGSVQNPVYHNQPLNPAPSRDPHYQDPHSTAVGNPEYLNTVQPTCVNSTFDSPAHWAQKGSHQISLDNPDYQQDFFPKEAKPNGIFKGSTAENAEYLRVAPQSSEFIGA
# Sequence of Dickkopf-related protein 1 (Homo sapiens) (O94907 whole entry, looked up): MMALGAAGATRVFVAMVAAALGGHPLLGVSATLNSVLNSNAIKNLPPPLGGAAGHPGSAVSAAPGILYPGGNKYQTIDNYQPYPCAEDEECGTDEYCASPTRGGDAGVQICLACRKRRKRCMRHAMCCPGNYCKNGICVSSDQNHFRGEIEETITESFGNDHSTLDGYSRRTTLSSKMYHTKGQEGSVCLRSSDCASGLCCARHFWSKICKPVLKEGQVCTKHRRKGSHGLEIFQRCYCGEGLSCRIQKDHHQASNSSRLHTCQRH
Structure (SMILES),composite z-score [1],z-score [2],z-score [3],z-score [4],composite z-score [5],z-score [6],composite z-score [7],composite z-score [8],composite z-score [9],composite z-score [10],composite z-score [11],composite z-score [12],composite z-score [13],z-score [14],composite z-score [15],composite z-score [16],composite z-score [17],composite z-score [18],composite z-score [19],composite z-score [20]
C=CC[C@@]1(C(=O)NCCN2CCOCC2)N=C(c2ccc(OCCCO)cc2)O[C@@H]1c1ccccc1,1.54,0.305 (inactive),0.132 (inactive),0.33 (inactive),3.01,0.0348 (inactive),0.0634,2.08,0.625,0.0149,1.28,0.449,0.853,-0.161 (inactive),1.5,1.29,0.802,1.22,0.785,0.726
COCCOC(=O)N1C(=O)[C@@]2(c3cc(C#Cc4ccc(OC)cc4)ccc31)[C@H](C(=O)N1CCc3cc(OC)c(OC)cc3C1)[C@H]1C(=O)O[C@H](c3ccccc3)[C@H](c3ccccc3)N1[C@@H]2c1ccc(O)cc1,1.55,1.99 (inactive),1.71 (inactive),2.29 (inactive),2,1.12 (inactive),-0.23,0.614,1.14,-0.0197,0.404,-0.0986,-0.107,-0.318 (inactive),1.06,1.21,0.465,0.649,0.644,0.837
COCC1=C([C@H](O)CCc2ccccc2)[C@H](CO)[C@@H]2C(=O)N(C)C(=O)[C@@H]2C1,0.267,0.119 (inactive),-0.551 (inactive),0.165 (inactive),0.258,1.99 (inactive),-0.184,0.396,-0.351,-0.106,-0.129,-0.541,-0.578,0.559 (inactive),0.397,0.189,0.456,0.0826,0.408,0.42
C=CCC(OC(C)=O)[C@@H]1[C@@H](N(Cc2cccc3ccccc23)C(=O)Cc2ccc(F)cc2)c2cc(OCCCO)ccc2N1C(=O)Cc1ccc(OC)cc1 (stereo not given in full),-0.151,-1.18 (inactive),0.246 (inactive),-0.72 (inactive),-0.0743,0.802 (inactive),-0.0137,0.122,0.159,-0.309,-0.44,-0.0312,0.0398,-1.07 (inactive),0.398,-0.0555,-0.0723,0.665,0.104,1.25
C[C@]12C(=O)N(CCCCCO)[C@@H]3C(=O)N(c4ccc(Cl)cc4)CC=CC31O[C@@H]1/C=C\CCCOC(=O)C12 (stereo not given in full),-1.37,-0.299 (inactive),-1.14 (inactive),-0.637 (inactive),-1.43,-1.25 (inactive),-0.0986,-0.757,-0.0346,-0.172,0.677,-0.131,0.557,-0.0628 (inactive),-1.21,-1.82,-1.22,-0.934,-1.19,-0.0839
COCCOC(=O)N1C(=O)[C@@]2(c3cc(C#CCNC(N)=O)ccc31)[C@H](c1ccc(OCCO)cc1)N1[C@H](c3ccccc3)[C@H](c3ccccc3)OC(=O)[C@H]1[C@@H]2C(=O)N1CCN(c2ncccn2)CC1,1.43,1.22 (inactive),0.423 (inactive),4.72 (inactive),2.1,0.338 (inactive),0.456,1.35,1.1,-0.0424,0.832,0.46,0.978,-0.37 (inactive),1.25,0.824,0.612,1.3,0.564,1.46
COC(=O)[C@@]1(Cc2ccc(F)cc2)[C@@H]2[C@@H](CC(=O)[C@H]2CC(=O)C(=O)N2CCCC2)CN1C(=O)c1ccccc1,1.27,0.347 (inactive),1.57 (inactive),3.52 (inactive),3.67,-0.708 (inactive),0.299,-0.413,1.03,0.147,1.16,0.942,0.807,-0.98 (inactive),1.11,1.3,-0.121,1.02,-0.0822,0.85
COC(=O)c1c(CC[C@@H](CO)NC(=O)N[C@@H](C)Cn2cc(C3(O)CCCC3)nn2)oc(C(C)=O)c1C(=O)OC,0.913,0.009 (inactive),-1.03 (inactive),-0.117 (inactive),2,-0.159 (inactive),-0.0126,0.555,0.634,-0.0237,0.513,-0.196,-0.206,-1.45 (inactive),0.308,-0.161,0.0477,0.104,-0.217,-0.338
C=CCNC(=O)[C@H]1[C@@H]2C(=O)O[C@@H](c3ccccc3)[C@@H](c3ccccc3)N2[C@@H](c2ccc(O)cc2)[C@]12C(=O)N(C(=O)OCCOC)c1ccc(C#CC3(O)CCCCCC3)cc12,1.55,0.729 (inactive),-0.932 (inactive),0.943 (inactive),2.45,1.87 (inactive),0.0026,0.147,0.838,0.0638,1.35,0.263,0.468,0.0928 (inactive),0.385,0.716,0.228,0.33,0.138,1.09
NC(=O)NCC#Cc1ccc2c(c1)[C@]1(C(=O)N2)[C@H](c2ccc(O)cc2)N2[C@H](c3ccccc3)[C@H](c3ccccc3)OC(=O)[C@H]2[C@@H]1C(N)=O,0.64,0.321 (inactive),0.736 (inactive),0.183 (inactive),1.46,0.248 (inactive),-0.072,-0.238,-1.19,-0.187,0.855,0.431,0.55,-0.278 (inactive),-0.0652,-1.08,-0.341,-0.934,-0.343,0.286
CCOC(=O)C[C@H]1[C@H](OC(=O)c2cc3ccccc3oc2=O)[C@@H](NC(=O)c2ccc3ccccc3n2)c2cc(OCCCO)ccc2N1C(=O)c1ccc2ccccc2n1,0.295,-0.157 (inactive),0.291 (inactive),-0.273 (inactive),0.648,1.5 (inactive),-0.0773,1.03,1.12,0.183,0.522,0.273,-0.033,0.613 (inactive),1.13,0.743,0.503,1.3,1.01,0.626
C[N+](C)(C)CCCCCCNC(=O)[C@H]1C[C@H]2C(=O)N3CCC[C@H]3C(=O)N2[C@H]1c1cccc(OCCO)c1,1.3,-0.811 (inactive),-0.486 (inactive),0.0309 (inactive),3.24,-0.64 (inactive),0.05,0.666,1.08,0.153,1.66,0.273,-0.155,0.592 (inactive),0.755,1.23,0.907,1.3,0.705,0.959
CCCC=C(CCC)[C@@H](NC(=O)Cc1ccccc1)c1ccc(C(=O)OC)cc1,0.658,0.761 (inactive),0.847 (inactive),0.762 (inactive),1.54,-0.556 (inactive),1.1,0.234,0.505,0.577,0.599,1.52,1.17,0.797 (inactive),0.395,0.289,0.43,0.514,-0.285,1.26
CC(C)(C)OC(=O)CC[C@@]1(C(=O)N2CCCCC2)N=C(c2ccc(OCCCO)cc2)O[C@@H]1c1ccccc1N=[N+]=[N-],1.53,-0.336 (inactive),-0.029 (inactive),-0.183 (inactive),3.49,1.11 (inactive),0.253,0.369,1.03,0.208,1.13,0.977,0.964,-0.405 (inactive),1.19,1.3,0.32,1.1,-0.139,0.899
O=C1C2C=CC(C(O)c3ccc(Br)cc3)N(Nc3ccccc3)C2C(=O)N1c1ccccc1 (stereo not given),0.826,0.379 (inactive),0.443 (inactive),0.84 (inactive),2.12,-1.59 (inactive),0.228,-0.325,1.12,-0.0123,0.489,-0.0556,0.504,1.34 (inactive),0.295,0.435,0.181,0.429,-0.25,1.23
O=C1O[C@H](c2ccccc2)[C@H](c2ccccc2)N2[C@H]1[C@@H](C(=O)N1CCCCCCC1)[C@]1(C(=O)Nc3ccccc31)[C@H]2c1ccc(O)cc1,1.55,0.532 (inactive),0.556 (inactive),0.874 (inactive),4.82,0.248 (inactive),2.02,2.26,1.01,1.5,2.04,2.68,1.79,-0.365 (inactive),1.68,1.49,2,1.8,2.68,2
COc1cc2c(cc1OC)CN(C(=O)[C@@H]1[C@H]3C(=O)O[C@H](c4ccccc4)[C@H](c4ccccc4)N3[C@H](c3ccc(OCCO)cc3)[C@@]13C(=O)Nc1ccc(C#CCCO)cc13)CC2,1.54,1.68 (inactive),-0.283 (inactive),3.2 (inactive),3.38,2 (inactive),0.674,1.46,1.08,0.276,1.18,-0.0226,0.772,-0.921 (inactive),1.28,1.27,0.714,1.23,0.646,0.638
COC(=O)[C@@]1(Cc2ccc(OC)cc2)[C@H]2c3cc(C(=O)N4CCCC4)n(Cc4ccc(C)o4)c3C[C@H]2CN1C(=O)c1ccccc1,0.622,-19.7 (active),-15.7 (active),-2.14 (inactive),3.24,-0.715 (inactive),0.292,0.355,1.07,0.0059,1.34,0.839,0.751,-0.293 (inactive),1.24,1.09,0.232,1.32,-0.0427,1.19
CCCCC(=C=CC[C@H](O)c1cccc(OCCO)c1)C[C@H](O)COCc1ccccc1,0.494,-0.646 (inactive),-0.586 (inactive),-1.15 (inactive),1.04,0.338 (inactive),-0.195,-0.0291,-0.323,-0.154,0.766,-0.31,-0.053,-0.992 (inactive),0.688,-0.207,-0.572,-0.117,-0.627,0.58
